# In PubChem BioAssay:
# Calls of active or inactive are those of the source.
# Experiments:
# [1] = optical density shifts of acrAB sulA E. coli – strain DRC41, OD650, 48 h, E. coli filamentation inducer project, primary screen (AID 1152); conditions: higher = more signal, called active from +8 up or from −8 down;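 also: E. coli MC1000 strain DRC41 lacking acrAB efflux pump and sulA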
# [2] = probe aLefty1 binding on compound microarray – biochemical, small-molecule microarray, 635/667 nm fluorescence, primary screen (AID 1153); conditions: higher = more signal;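 also: score merges spot fluorescence with signal-to-noise ratio from the scanned slide images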
# [3] = plasmodial surface anion channel blockers, osmotic lysis – cell-based, P. falciparum Indochina, OD700, 1 h, primary screen (AID 1154); conditions: P. falciparum Indochina infected RBC osmotic lysis, higher = more signal, called active from +8 up or from −8 down
# [4] = plasmodial surface anion channel blockers, osmotic lysis – cell-based, P. falciparum Indochina, OD700, 2 h, primary screen (AID 1155);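 also: lysis reports solute entry through the parasite surface anion channel PSAC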; conditions: P. falciparum Indochina infected erythrocytes, higher = more signal, called active from +8 up or from −8 down
# [5] = changes in parasitized red cell lysis, either direction – P. falciparum Indochina, OD700, 3 h, PSAC antagonist project, primary screen (AID 1156); conditions: P. falciparum-infected erythrocytes, osmotic lysis, higher = more signal, called active from +8 up or from −8 down
# [6] = plasmodial surface anion channel blockers, osmotic lysis – cell-based, P. falciparum Indochina, OD700, 18 h, primary screen (AID 1157); conditions: P. falciparum Indochina infected erythrocytes, osmotic lysis OD700, 18 h; higher = more signal, called active from +8 up or from −8 down
# [7] = S6 kinase pathway phospho-S6 level changes – cell-based, A549, cytoblot, luminescence, serum-stimulated, primary screen (AID 1158); conditions: 5 h, higher = more signal;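 also: serum-stimulated A549 lung adenocarcinoma cells; signal is phosphorylated S6 detected by cytoblot immunostaining with HRP secondary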
# [8] = molecular target: NADPH oxidase 2 (Homo sapiens) (UniProt P04839); test: compounds shifting NOX2 Amplex Red fluorescence – cell-based, HEK293-NOX2, PMA-stimulated, NOX inhibitor project, primary screen (AID 1159); conditions: 45 min, higher = more signal, called active from +8 up or from −8 down; also: test concentration not given here
# Sequence of NADPH oxidase 2 (Homo sapiens) (P04839 whole entry, looked up): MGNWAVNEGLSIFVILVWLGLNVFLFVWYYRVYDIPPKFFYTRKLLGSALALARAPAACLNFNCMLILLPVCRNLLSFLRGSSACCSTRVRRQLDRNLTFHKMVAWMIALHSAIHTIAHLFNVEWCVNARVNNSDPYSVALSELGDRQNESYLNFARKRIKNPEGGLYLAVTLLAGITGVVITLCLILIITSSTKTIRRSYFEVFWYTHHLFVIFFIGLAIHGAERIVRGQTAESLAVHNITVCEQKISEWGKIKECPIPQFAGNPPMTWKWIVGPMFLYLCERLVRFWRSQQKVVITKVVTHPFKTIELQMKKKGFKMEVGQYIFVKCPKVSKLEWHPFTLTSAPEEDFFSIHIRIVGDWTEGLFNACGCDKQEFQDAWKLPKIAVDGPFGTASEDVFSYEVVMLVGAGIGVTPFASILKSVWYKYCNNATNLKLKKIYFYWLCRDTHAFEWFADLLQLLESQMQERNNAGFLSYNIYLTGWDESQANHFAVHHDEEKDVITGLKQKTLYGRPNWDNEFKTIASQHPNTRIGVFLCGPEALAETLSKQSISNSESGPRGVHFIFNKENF
# [9] = molecular target: NADPH oxidase 4 (Homo sapiens) (UniProt Q9NPH5); test: compounds shifting NOX4 Amplex Red fluorescence – cell-based, HEK293-NOX4, tetracycline-induced, NOX inhibitor project, primary screen (AID 1160); conditions: HEK293-NOX4, Amplex Red H2O2 fluorescence, 45 min; higher = more signal, called active from +8 up or from −8 down
# Sequence of NADPH oxidase 4 (Homo sapiens) (Q9NPH5 whole entry, looked up): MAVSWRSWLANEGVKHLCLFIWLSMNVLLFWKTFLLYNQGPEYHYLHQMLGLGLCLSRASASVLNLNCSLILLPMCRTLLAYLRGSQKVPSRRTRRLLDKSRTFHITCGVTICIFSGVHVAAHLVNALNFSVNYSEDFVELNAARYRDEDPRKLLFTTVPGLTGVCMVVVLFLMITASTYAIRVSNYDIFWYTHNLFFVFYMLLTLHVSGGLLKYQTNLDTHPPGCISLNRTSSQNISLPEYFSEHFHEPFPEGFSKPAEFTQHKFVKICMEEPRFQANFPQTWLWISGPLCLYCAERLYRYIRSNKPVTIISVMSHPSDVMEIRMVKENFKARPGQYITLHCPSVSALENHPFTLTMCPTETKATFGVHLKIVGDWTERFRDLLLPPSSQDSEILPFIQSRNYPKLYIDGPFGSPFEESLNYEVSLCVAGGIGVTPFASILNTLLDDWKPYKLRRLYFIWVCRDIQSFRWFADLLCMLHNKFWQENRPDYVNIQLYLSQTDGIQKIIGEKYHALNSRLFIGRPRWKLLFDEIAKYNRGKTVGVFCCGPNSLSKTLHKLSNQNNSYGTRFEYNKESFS
# [10] = molecular target: NADPH oxidase 5 (Homo sapiens) (UniProt Q96PH1); test: compounds shifting NOX5 Amplex Red fluorescence – cell-based, HEK293-NOX5, NOX inhibitor project, primary screen (AID 1161); conditions: HEK293-NOX5, ionomycin, 45 min, higher = more signal
# Sequence of NADPH oxidase 5 (Homo sapiens) (Q96PH1 whole entry, looked up): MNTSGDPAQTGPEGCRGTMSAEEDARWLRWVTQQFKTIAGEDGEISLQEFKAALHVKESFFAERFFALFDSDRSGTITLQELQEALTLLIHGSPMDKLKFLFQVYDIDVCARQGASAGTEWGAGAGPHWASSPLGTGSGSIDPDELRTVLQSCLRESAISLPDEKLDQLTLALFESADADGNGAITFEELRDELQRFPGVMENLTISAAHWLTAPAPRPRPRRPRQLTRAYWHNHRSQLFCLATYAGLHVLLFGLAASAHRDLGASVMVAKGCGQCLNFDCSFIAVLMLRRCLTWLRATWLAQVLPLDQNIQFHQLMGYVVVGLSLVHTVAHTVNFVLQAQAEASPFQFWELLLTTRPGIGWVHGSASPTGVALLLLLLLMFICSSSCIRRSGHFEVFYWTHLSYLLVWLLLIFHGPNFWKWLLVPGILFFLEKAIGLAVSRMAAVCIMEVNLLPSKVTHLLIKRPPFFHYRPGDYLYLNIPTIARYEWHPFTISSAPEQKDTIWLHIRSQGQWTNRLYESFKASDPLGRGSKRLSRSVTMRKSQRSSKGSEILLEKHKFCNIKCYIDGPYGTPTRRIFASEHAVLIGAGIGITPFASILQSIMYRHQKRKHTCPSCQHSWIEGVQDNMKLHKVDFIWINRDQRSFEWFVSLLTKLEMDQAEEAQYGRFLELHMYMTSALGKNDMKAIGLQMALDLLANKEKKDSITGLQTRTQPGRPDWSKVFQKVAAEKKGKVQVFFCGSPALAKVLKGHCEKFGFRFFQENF
# [11] = compound effects on lung adenocarcinoma cell viability – A549, calcein-AM fluorescence, 48 h, basal, profiling panel (AID 1162); conditions: higher = more signal; also: test concentration not given here
# [12] = compound effects on differentiated 3T3-L1 adipocyte viability – cell-based, 3T3-L1 adipocytes, calcein-AM fluorescence, 48 h, basal, profiling panel (AID 1163); conditions: 3T3-L1 adipocytes viability, higher = more signal; also: test concentration not given here
# [13] = compound effects on hepatocellular carcinoma cell viability – HepG2, calcein-AM fluorescence, 48 h, basal, profiling panel (AID 1164); conditions: higher = more signal; also: test concentration not given here
# [14] = compound effects on multiple myeloma cell viability – MM1S, calcein-AM fluorescence, 48 h, basal, profiling panel (AID 1165); conditions: higher = more signal; also: test concentration not given here
# [15] = calcein-AM signal in unstimulated myeloma cells – cell-based, calcein-AM fluorescence, 48 h, PK04 Diversity Set, profiling panel (AID 1166); conditions: RPMI8226 myeloma viability, higher = more signal;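 also: cells grown under basal conditions without added stimulus; test concentration not given here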
# [16] = JC-1 mitochondrial signal, unstimulated HepG2 cells – cell-based, JC-1 fluorescence, 24 h, 100 nL compound, profiling panel (AID 1167); conditions: HepG2 mitochondrial potential, higher = more signal; also: test concentration not given here
# [17] = JC-1 mitochondrial signal, unstimulated adipocytes – cell-based, JC-1 fluorescence, 3T3-L1 adipocytes, 24 h, 100 nL compound, profiling panel (AID 1168); conditions: JC-1 mitochondrial fluorescence, higher = more signal, called active from +8 up or from −8 down; also: test concentration not given here
# [18] = JC-1 mitochondrial signal, unstimulated myeloma cells – cell-based, JC-1 fluorescence, RPMI8226, 24 h, 100 nL compound, profiling panel (AID 1169); conditions: JC-1 mitochondrial potential fluorescence, higher = more signal; also: test concentration not given here
# [19] = JC-1 mitochondrial signal, unstimulated MM1S myeloma – cell-based, JC-1 fluorescence, 24 h, 100 nL compound, profiling panel (AID 1170); conditions: MM1S mitochondrial potential, higher = more signal; also: test concentration not given here
# [20] = resazurin metabolic signal in A549 cells – cell-based, resazurin fluorescence, 24 h, PK04 Diversity Set, profiling panel (AID 1171); conditions: A549 viability, higher = more signal, called active from +8 up or from −8 down; also: test concentration not given here
Structure (SMILES),z-score [1],composite z-score [2],z-score [3],z-score [4],z-score [5],z-score [6],z-score [7],z-score [8],z-score [9],z-score [10],z-score [11],z-score [12],z-score [13],z-score [14],z-score [15],z-score [16],z-score [17],z-score [18],z-score [19],z-score [20]
CCOC(=O)[C@H](CC(C)C)NC(=O)CCC1CC(OC(=O)NCc2cccc3ccccc23)CC2(CCCC(COC(=O)NCCc3ccccc3OC)O2)O1 (stereo not given in full),-0.596 (inactive),-0.147,-1.28 (inactive),-0.0901 (inactive),-0.868 (inactive),0.298 (inactive),0.0059,0.527 (inactive),0.69 (inactive),1.02,-0.571,-0.187,-0.766,0.0779,-0.407,0.602,-0.0276 (inactive),-0.0975,-0.157,0.45 (inactive)
CC(C)CON=C1C[C@@H](O)[C@@H](O)[C@@H]2[C@@H]3C(=O)N(C[C@@H]4CCCO4)C(=O)[C@@H]3CC[C@H]12,0.165 (inactive),-0.0559,0.0811 (inactive),0.449 (inactive),-0.425 (inactive),-0.0131 (inactive),-0.383,0.202 (inactive),0.313 (inactive),-0.61,-0.31,-0.528,-0.222,0.12,-0.259,-0.637,-1.27 (inactive),0.347,0.0335,0.322 (inactive)
CCCCC(=C=CC[C@H](O)c1ccccc1OCCO)C[C@H](O)COCc1ccccc1,-0.16 (inactive),-0.0544,12 (active),1.72 (inactive),0.725 (inactive),0.921 (inactive),-0.424,-1.02 (inactive),-1.37 (inactive),-2.05,0.395,0.0907,0.514,-2.92,-1.29,-0.0498,-0.643 (inactive),-0.621,-0.611,0.189 (inactive)
CC(C)NC(=O)[C@@H]1c2ccccc2C(=O)N(CC23CC4CC(CC(C4)C2)C3)[C@H]1c1ccc(CO)cc1,1.47 (inactive),0.433,1.63 (inactive),-0.315 (inactive),-0.143 (inactive),-0.853 (inactive),1.31,0.357 (inactive),0.318 (inactive),-1.82,1.39,0.885,1.29,-0.0705,0.301,1.83,-0.459 (inactive),0.433,-0.624,1.18 (inactive)
COc1ccc(O[C@H]2C=C[C@@H](c3ccccc3)O[C@@H]2COC(=O)CCC(C)=NO[C@@H](C)c2cc(-c3c(C)cc(C)cc3C)no2)cc1,0.409 (inactive),-0.378,0.595 (inactive),0.322 (inactive),0.488 (inactive),0.245 (inactive),-0.0348,1.18 (inactive),-0.00862 (inactive),-1.09,-0.845,0.0504,0.033,0.0731,-0.644,0.48,-1.34 (inactive),0.129,-0.424,1.8 (inactive)
C[C@H](c1ccccc1)N1C(=O)[C@H]2[C@@H]3C(=CC[C@H]2C1=O)C(=O)[C@H]1O[C@H]1[C@H]3O,0.0931 (inactive),-0.239,-0.564 (inactive),-0.0275 (inactive),0.163 (inactive),-0.0165 (inactive),-0.836,-0.76 (inactive),-0.156 (inactive),1.13,-1.86,0.265,-4.46,-3.11,-3.94,1.02,1.02 (inactive),-1.03,-2.92,-2.16 (inactive)
CC(=O)OC[C@H]1O[C@H](CCON=C[C@@H](C)[C@H](OCc2ccccc2)C(C)C)C=C[C@@H]1OC(C)=O,-2.02 (inactive),-0.313,1.25 (inactive),0.412 (inactive),1.01 (inactive),0.367 (inactive),-0.297,-0.953 (inactive),-0.218 (inactive),-2.17,-0.606,-0.52,-0.737,-0.09,-0.5,-1.26,-0.801 (inactive),-0.0185,0.0314,0.0793 (inactive)
CC(CCC(=O)OC[C@H]1O[C@H](C#Cc2ccccc2)C=C[C@@H]1Oc1ccc(C)cc1)=NOC[C@@H](O)[C@H]1O[C@@H]2OC(C)(C)O[C@@H]2[C@H]1O,0.715 (inactive),-0.193,14.2 (active),1.9 (inactive),0.0766 (inactive),1.05 (inactive),0.078,-1.55 (inactive),-0.00198 (inactive),-1.2,0.0105,-0.0958,0.0263,-0.567,-1.53,-0.791,-0.649 (inactive),-0.0641,-1.26,-0.042 (inactive)
C=CC[C@@H]1C=C[C@H](ON=C(C)CCN2CCc3nc(CC)c(CC)cc3C2)[C@@H](CO)O1,0.31 (inactive),0.288,2.65 (inactive),0.37 (inactive),0.412 (inactive),0.294 (inactive),-1.15,-1.24 (inactive),0.492 (inactive),1.82,1.36,1.06,-1.47,-0.727,0.121,3.09,-1.31 (inactive),0.0868,-0.587,0.097 (inactive)
